Source: PubChem BioAssay
The source made the active and inactive calls.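 How the source made its calls, unless noted: active means visual image review flags a hit and inhibition of aggregation exceeds 20%; inconclusive means visual hit but inhibition at or below 20%; inactive means no hit on visual image review.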

Key:
[1] = inhibitors of TNFa-induced NFkB p65 translocation, primary screen, imaging, HUVEC, MLSMR starter and 10KST1 sets (AID 438;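 active means inhibition above 20% together with a positive visual image hit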;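 further: compound added about 3h40 before a 20 min TNFalpha stimulation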;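 on inhibition: signal is the nuclear over cytoplasmic p65 intensity ratio per well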); conditions: HUVEC TNFa-induced p65 nuclear translocation; cell count: measured here: nuclei count (cytotoxicity indicator), at 2.08 µM; inhibition: at 2 µM, stronger effect = higher value, 0% TNFa-plus-vehicle, 100% no-TNFa wells
[2] = reduction of polyQ htt aggregates in cells – imaging, exon1htt(103Q)mCFP cells, high-content imaging, primary screen (AID 483); conditions: exon1htt(103Q)mCFP cell line, aggregate imaging, at 2 µM; inhibition of aggregation: stronger effect = higher value; nuclei count: measured here: cell count, toxicity;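 further: compound exposure lasted 3 days before fixation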;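 on nuclei count: percent of the per-plate median nuclei count of sample wells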
[3] = endothelial E-selectin expression blockers – imaging, HUVEC, immunofluorescence, MLSMR starter and 10KST1 sets, primary screen (AID 487;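 active means visually confirmed hit in the image check and inhibition above 20%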;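 on inhibition: signal is fraction of cell area covered by stained E-selectin grains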;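 on nuclei count: 100% = median nuclei count of all wells on the same plate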); conditions: HUVEC TNFalpha-induced E-selectin immunofluorescence imaging, at 2 µM; inhibition: stronger effect = higher value; nuclei count: measured here: cell number, toxicity
[4] = molecular target: Voltage-gated potassium channel subunit beta-2 (Rattus norvegicus) (UniProt P62483); experiment: inhibitors of rat Kvbeta2 reductase activity – biochemical, NADPH fluorescence, primary screen (AID 622;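 active means fluorescence slope higher than the sample average by over 3 SD, cut at about -0.22 in these data, passing the limit was not always enough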;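 further: slope of raw intensity against log time taken from 70 to 1610 s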); conditions: recombinant KvBeta, 4-cyanobenzaldehyde reduction, at 10 µM, stronger effect = higher value
[5] = molecular target: Voltage-gated potassium channel subunit beta-2 (Rattus norvegicus) (UniProt P62483); experiment: enhancers of rat Kvbeta2 NADPH turnover – biochemical, NADPH fluorescence, primary screen (AID 623;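 active means NADPH fluorescence slope more negative than the mean of all samples by about 3 SD, 99.7% confidence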;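 further: fluorescence intensity change per second fitted from 20 to 320 s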); conditions: Recombinant KvBeta, NADPH fluorescence decrease slope, 10 min; at 10 µM; stronger effect = lower value
[6] = molecular target: Alpha-2C adrenergic receptor (Homo sapiens) (UniProt P18825); experiment: compounds altering alpha2C-coupled GIRK flux – cell-based, HEK293 alpha2C/GIRK1/2, thallium flux, primary screen (AID 624;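 active means fluorescence slope after compound addition differing from the mean of all screened samples at 99.7% confidence, in either direction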;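 further: slope of fluorescence ratio to pre-addition baseline per second over 15 to 24 s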); conditions: thallium flux BTC fluorescence, at 10 µM, actives lie on both sides
[7] = blockers of RIG-like receptor reporter activation – cell-based, Sendai virus stimulus, luciferase, 10K MLSCN set, TLR/RLR signaling modifier project, primary screen (AID 602276;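 active means inhibition at or above 50% at 10 µM; inactive means inhibition below 50%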;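 further: firefly luciferase from ISG56 promoter only with Renilla not read in this screen; 0% = Sendai virus plus DMSO and 100% = medium plus DMSO without virus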); conditions: HEK293 RL24 IRF3 luciferase reporter, at 10 µM, stronger effect = higher value
[8] = TLR3 IRF3 reporter activation blockers – cell-based, poly I:C stimulus, luciferase, 10K MLSCN set, primary screen (AID 602277;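 active means inhibition of the reporter signal at or above 50%; inactive means inhibition below 50%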); conditions: HEK293-TLR3 RL24 IRF3 luciferase reporter, at 10 µM, stronger effect = higher value

Chain of Alpha-2C adrenergic receptor (Homo sapiens) (P18825 whole entry, looked up): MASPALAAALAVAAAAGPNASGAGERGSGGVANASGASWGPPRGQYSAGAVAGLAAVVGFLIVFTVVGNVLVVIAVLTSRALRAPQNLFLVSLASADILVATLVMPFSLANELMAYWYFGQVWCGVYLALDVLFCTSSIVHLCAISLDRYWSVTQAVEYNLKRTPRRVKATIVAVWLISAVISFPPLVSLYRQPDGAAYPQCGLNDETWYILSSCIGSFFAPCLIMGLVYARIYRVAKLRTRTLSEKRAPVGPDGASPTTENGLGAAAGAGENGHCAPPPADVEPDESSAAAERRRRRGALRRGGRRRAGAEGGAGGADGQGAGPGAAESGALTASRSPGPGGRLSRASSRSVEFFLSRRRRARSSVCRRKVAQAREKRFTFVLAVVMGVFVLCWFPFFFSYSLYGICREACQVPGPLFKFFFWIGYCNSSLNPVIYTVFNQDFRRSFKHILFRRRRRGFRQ
Chain of Voltage-gated potassium channel subunit beta-2 (Rattus norvegicus) (P62483 whole entry, looked up): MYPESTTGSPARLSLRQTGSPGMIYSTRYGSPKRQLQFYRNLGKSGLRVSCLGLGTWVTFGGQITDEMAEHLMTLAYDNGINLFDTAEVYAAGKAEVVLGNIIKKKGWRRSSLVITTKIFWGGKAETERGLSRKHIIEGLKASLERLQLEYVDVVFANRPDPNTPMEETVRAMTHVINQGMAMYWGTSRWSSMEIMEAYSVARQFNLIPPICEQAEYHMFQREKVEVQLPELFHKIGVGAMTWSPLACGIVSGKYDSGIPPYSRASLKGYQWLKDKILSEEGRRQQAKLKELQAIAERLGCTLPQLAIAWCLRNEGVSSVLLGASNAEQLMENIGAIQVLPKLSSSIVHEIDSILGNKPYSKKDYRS

Row | Compound | cell count [1] | inhibition [1] | inhibition of aggregation [2] | nuclei count [2] [%] | inhibition [3] | nuclei count [3] [%] | fluorescence slope [4] | NADPH fluorescence slope [5] | slope [6] | inhibition [7] | inhibition [8]
1 | O=C(CSc1nc2ccccc2nc1SCC(=O)N1CCOCC1)N1CCOCC1 | 473 | 7.6% (inactive) | 11.3% (inactive) | 93.3 | -239% (inactive) | 115 | -0.354 (inactive) | -4.2e-05 (inactive) | 0.00548 (inactive) | 9.88% (inactive) | 27.5% (inactive)
2 | CCn1c(C(Cc2ccccc2)NC(=O)COC)nc2ccccc21 (centres undefined) | 471 | 13.9% (inactive) | 5.5% (inactive) | 124 | 14.1% (inactive) | 110 | -0.536 (inactive) | -6.3e-05 (inactive) | 0.00652 (inactive) | 11% (inactive) | 31.9% (inactive)
3 | Cc1cccc(N2CCN(Cc3c(C)n(C)n(-c4ccccc4)c3=O)CC2)c1C | 451 | 0.5% (inactive) | 9.8% (inactive) | 92.6 | -29.6% (inactive) | 124 | -0.465 (inactive) | 5.9e-05 (inactive) | 0.00748 (inactive) | 13.4% (inactive) | 18.5% (inactive)
4 | COc1ccc(C2C(C(C)=O)=C(O)C(=O)N2C)c(OC)c1 (centres undefined) | 464 | 3.8% (inactive) | -2.5% (inactive) | 116 | -48.3% (inactive) | 136 | -0.461 (inactive) | -1.6e-05 (inactive) | 0.00277 (inactive) | 5.02% (inactive) | 32% (inactive)
5 | CCOC(=O)N1CCN(Cc2cc(=O)oc3ccc4ccccc4c23)CC1 | 472 | 16.9% (inactive) | 11.2% (inactive) | 93.3 | -64% (inactive) | 113 | -0.408 (inactive) | 8.3e-06 (inactive) | 0.0055 (inactive) | 16.9% (inactive) | 21.7% (inactive)
6 | CC(=O)N(CCc1ccccc1C)Cc1cc2cc3c(cc2[nH]c1=O)OCO3 | 251 | 12.1% (inactive) | 1.2% (inactive) | 86.1 | -68.1% (inactive) | 116 | -0.592 (inactive) | -6.2e-05 (inactive) | 0.00459 (inactive) | 8.48% (inactive) | 15.6% (inactive)
7 | CCOc1ccccc1NC(=O)C1CCCN(S(=O)(=O)c2cccc3cccnc23)C1 (centres undefined) | 717 | 0% (inactive) | 14.7% (inactive) | 124 | -55.7% (inactive) | 101 | -0.55 (inactive) | -3.3e-05 (inactive) | 0.00547 (inactive) | 19.8% (inactive) | 43.4% (inactive)
8 | Cc1ccc(C)n1-n1c(C)nc2sc(-c3ccccc3)cc2c1=O | 419 | -0.6% (inactive) | -8.2% (inactive) | 85.3 | -143% (inactive) | 109 | -0.363 (inactive) | 3.8e-06 (inactive) | 0.00611 (inactive) | -68% (inactive) | -272% (inactive)
9 | O=C(NCCCN1CCCC1=O)C1CCN(S(=O)(=O)N2CCOCC2)CC1 | 195 | 25.3% (active) | 17.1% (inactive) | 94.9 | 27.7% (inactive) | 81.9 | -0.362 (inactive) | -4.9e-05 (inactive) | 0.00575 (inactive) | -12.7% (inactive) | -7.16% (inactive)
10 | COCCCNC(=O)CSc1nc2ccc(N3CCOCC3)cc2c(=O)n1CCc1ccccc1 | 369 | -1.6% (inactive) | -0.2% (inactive) | 104 | 17% (inactive) | 113 | -0.558 (inactive) | 1.6e-05 (inactive) | 0.00582 (inactive) | -0.853% (inactive) | -8.93% (inactive)
11 | O=C1C/C(=C/NCc2ccccc2)C(=O)N1 | 464 | -7.4% (inactive) | 22.7% (inactive) | 67.6 | -106% (inactive) | 95.9 | -0.423 (inactive) | -2.2e-05 (inactive) | 0.0024 (inactive) | 4.55% (inactive) | 30.7% (inactive)
12 | CS(=O)(=O)Nc1ccccc1C(=O)O | 363 | -2.1% (inactive) | -4.3% (inactive) | 113 | -81.2% (inactive) | 121 | -0.411 (inactive) | -2.7e-05 (inactive) | 0.00253 (inactive) | 11.5% (inactive) | 33% (inactive)
13 | COc1ccc(NC(=O)c2oc3ccccc3c2NC(=O)c2ccco2)cc1 | 317 | -4.8% (inactive) | 23.6% (inactive) | 95.9 | -4.1% (inactive) | 95.1 | -0.411 (inactive) | 2.7e-05 (inactive) | 0.00551 (inactive) | -10.3% (inactive) | -48.1% (inactive)
14 | Cc1cc(NC(=O)C23CCC(C)(C(=O)O2)C3(C)C)no1 (centres undefined) | 406 | 4% (inactive) | 14.4% (inactive) | 80.2 | -22.3% (inactive) | 111 | -0.612 (inactive) | -1.5e-06 (inactive) | 0.00569 (inactive) | 4.18% (inactive) | 10.3% (inactive)
15 | CC(C)(C)c1cc(NC(=O)c2cc(F)c(F)c(F)c2F)no1 | 405 | -2.1% (inactive) | -14.9% (inactive) | 104 | -96.2% (inactive) | 112 | -0.435 (inactive) | -6.8e-06 (inactive) | 0.00297 (inactive) | -23.2% (inactive) | -90.4% (inactive)
16 | O=C(Nc1cc(C(F)(F)F)ccc1Cl)C1CCN(c2nnc(-n3cccc3)s2)CC1 | 329 | -2.9% (inactive) | 6.1% (inactive) | 84.2 | -114% (inactive) | 126 | -0.39 (inactive) | -5.6e-05 (inactive) | 0.00662 (inactive) | 17.2% (inactive) | 9.28% (inactive)
17 | Nc1nc(Nc2ccc(Cl)cc2Cl)nc(C(F)(F)F)n1 | 348 | 0.6% (inactive) | -0.7% (inactive) | 96.9 | -19.5% (inactive) | 105 | -0.348 (inactive) | -1.8e-06 (inactive) | 0.00538 (inactive) | -32.5% (inactive) | -84.9% (inactive)
18 | O=C(NCCN1CCOCC1)c1ccc2c(c1)N(Cc1ccccc1F)C(=O)CS2 | 591 | 5.8% (inactive) | 6% (inactive) | 67.6 | -51.7% (inactive) | 111 | -0.456 (inactive) | -2e-06 (inactive) | 0.00607 (inactive) | 9.96% (inactive) | 22.6% (inactive)
19 | Cc1ccccc1C(=O)NC1CCN(Cc2nnnn2Cc2ccccc2)CC1 | 551 | -30.6% (inactive) | -10.9% (inactive) | 110 | -36.5% (inactive) | 111 | -0.585 (inactive) | -4.3e-05 (inactive) | 0.00483 (inactive) | 7.81% (inactive) | 19.8% (inactive)
